Screens as filed in PubChem BioAssay.
JMJD2A Tudor = blocks the human JMJD2A Tudor domain; AlphaScreen JMJD2A-Tudor / H3K4me3 peptide binding; Potency, µM (highest dose often 114 µM), actives largely listed as inhibitors; 390,000 compounds, 4.4% hits; AID 504339; note: nearly all actives have a fitted effect of over 50% in size
HP1b chromo inh = blocks HP1-beta chromodomain binding to methylated histone tails; P83916; AlphaScreen HP1-beta / biotin-H3K9me3 peptide binding; Potency, µM (doses to about 114 µM), hits mostly inhibitors; 390,000 compounds, 0.56% hits; AID 540317; note: nearly all actives have a fitted effect of over 70% in size
Target sequence (P83916 whole entry, looked up): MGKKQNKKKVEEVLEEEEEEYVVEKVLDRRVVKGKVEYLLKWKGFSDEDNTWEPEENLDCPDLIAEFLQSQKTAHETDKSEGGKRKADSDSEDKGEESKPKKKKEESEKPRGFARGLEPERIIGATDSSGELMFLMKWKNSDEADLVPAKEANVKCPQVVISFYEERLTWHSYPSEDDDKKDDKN
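Compound inhibition of the preformed complex between 50 nM HP1-beta and 50 nM biotinylated H3K9me3 peptide was read by AlphaScreen. Buffer was PBS pH 7.4 with 0.01% Tween-20. Incubations ran 30 min at room temperature, with 10 ug/mL donor/acceptor beads.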
Sfp PPTase inh = inhibitors of Bacillus subtilis Sfp phosphopantetheinyl transferase; Biochemical Sfp PPTase activity, qHTS; 310,000 compounds, 3.5% hits; Potency, µM, hits mostly inhibitors; Q9F4F7; AID 1490;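 note: the enzyme is Sfp with the accession as filed and its product quenches rhodamine fluorescence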
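Compounds were incubated with enzyme (final 15 nM) for 15 min at room temperature before substrate addition started the reaction. Fluorescence at 525 nm excitation, 598 nm emission was recorded immediately and after 30 minutes.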
G9a inh = blocks human histone lysine methyltransferase G9a; 350,000 compounds, 8.8% hits; Q96KQ7; AID 504332; G9a H3K9 monomethylation, AlphaScreen, 2 h; Potency, µM (doses to about 102 µM), hits mostly inhibitors; note: nearly all actives have a fitted effect of over 75% in size
Target sequence (Q96KQ7 913-1193 limits assumed): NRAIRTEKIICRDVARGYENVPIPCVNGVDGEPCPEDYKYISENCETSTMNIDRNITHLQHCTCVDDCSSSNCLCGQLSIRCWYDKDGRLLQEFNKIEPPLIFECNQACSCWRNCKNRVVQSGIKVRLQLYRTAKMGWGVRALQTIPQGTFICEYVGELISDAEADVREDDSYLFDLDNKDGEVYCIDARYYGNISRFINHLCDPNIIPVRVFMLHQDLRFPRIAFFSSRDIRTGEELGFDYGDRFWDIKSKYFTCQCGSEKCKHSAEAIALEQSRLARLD
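AlphaScreen detection with an anti-monomethyl H3K9 antibody quantified product after a 2 h room-temperature reaction containing 500 nM biotinylated H3K9 peptide, 20 µM SAM and 20 nM enzyme, which had been preincubated 15 min with compound.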
BAZ2B block = inhibitors of human BAZ2B bromodomain; 360,000 compounds, 4.4% hits; AlphaScreen BAZ2B-H3K14Ac peptide displacement; Potency, µM (titrated, usually from 114 µM), hits mostly inhibitors; note: nearly all actives have a fitted effect of over 60% in size
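Multi-concentration screen (max 110 uM) measuring displacement of acetylated histone H3 peptide from BAZ2B by AlphaScreen, using 50 nM protein, 50 nM peptide and 10 ug/mL streptavidin donor plus Ni-chelate acceptor beads.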
L3MBTL1 inh = blocks human L3MBTL1; AlphaScreen L3MBTL1–H3K9me1 peptide binding; Potency, µM (doses to about 57.1 µM), most hits filed as inhibitors; 230,000 compounds, 0.66% hits; AID 485360; note: nearly all actives have a fitted effect of over 60% in size
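L3MBTL1 50 nM + b-AHA-H3(1-15)K9me1 75 nM, 30 min RT; compound added, 30 min RT; streptavidin donor/Ni-chelate acceptor beads 10 ug/mL each final, 30 min RT dark; AlphaScreen read.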
Hits are given with their value; – = inactive; ? = inconclusive; · = not tested or not shown; ! = not active in a repeat; [ ] = dose if it differs, or a comment. This is a sample that favours compounds with a hit; in the whole collection about 12% have one here. Calls come from the whole dose curve; as a rule, active = well fitted curve in the direction sought with a large enough effect; inconclusive = small, poorly fitted or top-dose-only effect, or another doubt; inactive = no such curve, though single readings can be large; an effect the other way counts as inactive or inconclusive.

SMILES	JMJD2A Tudor	HP1b chromo inh	Sfp PPTase inh	G9a inh	BAZ2B block	L3MBTL1 inh
CCCN1C=CC(=C/C=C(\C#N)C(=O)OCC)C=C1	·	·	–	?	50.1µM	–
OC1c2ccccc2-c2nc3ccccc3cc21 (stereo not given)	·	·	–	·	·	·
O=C(CSc1nnc2n1CCCN2)c1ccc(Cl)cc1	–	–	–	–	–	–
CCCc1[nH]nc2c1C(c1ccc(OC(=O)N3CCOCC3)c(OC)c1)C(C#N)=C(N)O2 (stereo not given)	–	–	–	?	–	–
COC(=O)C(NNc1ccccc1)(NC(=O)c1ccccc1F)C(F)(F)F (stereo not given)	–	–	–	–[12.7 µM]	?	–
COc1ccc(OC)c(NC2=C(c3ccccc3)C(=O)c3ccccc32)c1	13µM	13µM	·	11µM	5.6µM	·
CN(C)CCN(C(=O)c1ccc(S(=O)(=O)N(C)c2ccccc2)cc1)c1nc2cc3c(cc2s1)OCCO3	?	–	–	40µM	?	·
COc1ccc(Cn2c(=O)c3cccnc3n(Cc3cccc(F)c3)c2=O)cc1	–	–	·	–	–	·
Nc1sccc1C(=O)c1ccccc1	–	–	28µM	45µM	–	–
CN(C)c1ccc(/C=N/c2cc(-c3ccccc3)nn2-c2ccccc2)cc1	?	–	–	?	10µM	·
CCOC(=O)c1c(C)nn(-c2ccc(NC(=O)c3c(C)noc3C)cc2)c1C	–	–	–	45µM	–	·
O=C(CCNS(=O)(=O)c1ccc(Br)cc1)NC1CCC(O)CC1 (stereo not given)	–	–	·	–[12.7 µM]	–	–
CCc1nnc(NC(=O)CCn2cnc3ccccc3c2=O)s1	–	–	–	–	–	–
Cc1c2c(nc3ccccc13)CCC(C(C)(C)C)C2 (stereo not given)	–	–	–	50µM	–	–
C#CCOCCOCCOCCNc1nc(N2CCN(C(=O)[C@H](CC(N)=O)n3cc([C@@H](N)C(C)C)nn3)CC2)nc(N2CCN(C(=O)[C@H](CC(N)=O)n3cc([C@@H](N)C(C)C)nn3)CC2)n1	25µM	–	·	·	·	–
CCOC(=O)c1c(NC(=O)C2CCCO2)sc(C)c1C (stereo not given)	–	–	–	–	–	–
COc1ccc(-c2nc(C)ncc2-c2ccccc2)c(O)c1	–	–	–	–	–	·
CN(C)CCNc1oc(COc2ccc(Cl)cc2Cl)nc1C#N	–	–	–	·	–	–
Cc1cccc(NC(=O)C(C)SCc2nc3sc4c(c3c(=O)[nH]2)CCCC4)n1 (stereo not given)	–	–	·	56µM	–	–
O=C(CSc1nnc(-c2ccccn2)n1Cc1ccccc1)NC1CCCC1	–	–	–	–	89.1µM	–
CC(C)C[C@H](NC(=O)[C@H](CC(C)C)NC(=O)[C@H](CCC(N)=O)NC(=O)[C@H](CO)NC(=O)[C@@H]1CCCN1C(=O)[C@H](CO)NC(=O)[C@H](CO)NC(=O)[C@@H](NC(=O)[C@H](Cc1cnc[nH]1)NC(=O)[C@H](CCC(=O)O)NC(=O)[C@H](Cc1ccc(O)cc1)NC(=O)[C@H](CCCCN)NC(=O)[C@H](CCC(N)=O)NC(=O)[C@H](Cc1ccc(O)cc1)NC(=O)[C@H](CC(=O)O)NC(=O)[C@@H](NC(=O)[C@@H]1CCCN1C(=O)[C@H](CC(=O)O)NC(=O)[C@H](CC(N)=O)NC(=O)[C@H](CC(=O)O)NC(=O)CNC(=O)[C@H](CC(=O)O)NC(=O)[C@@H]1CCCN1C(=O)[C@H](CCC(N)=O)NC(=O)[C@H](Cc1ccc(O)cc1)NC(=O)[C@H](C)NC(=O)[C@H](Cc1c[nH]c2ccccc12)NC(=O)[C@H](Cc1ccccc1)NC(=O)[C@@H](NC(=O)[C@@H](N)CO)[C@@H](C)O)[C@@H](C)O)[C@@H](C)O)C(=O)N[C@@H](C)C(=O)N1CCC[C@H]1C(=O)NCC(=O)N[C@@H](CC(=O)O)C(=O)N[C@@H](Cc1ccc(O)cc1)C(=O)O	·	·	–	·	·	·
C=C[C@@H](C)[C@](C)(O)c1ccccc1	·	·	–	·	·	·
Cc1cccc(C(=O)Nc2cccc(OCc3cc(=O)n4c(C)csc4n3)c2)c1	–	–	·	–	–	·
CCCCN1C(=O)Cc2c1nc(N)c1c(N)nc(N(CCC)CCC)c(C#N)c21	–	?	–	40µM	–	–
COC(=O)c1cc2c(ccn2-c2ccc(F)cc2)n1Cc1ccc(OC)cc1	?	–	–	–	–	–
SMILES	JMJD2A Tudor	HP1b chromo inh	Sfp PPTase inh	G9a inh	BAZ2B block	L3MBTL1 inh
Cc1nc(Nc2ccccc2)sc1C	?	–	?	13µM	?	–
CCOc1ccc(CN2CCC(C(=O)N3CCN(c4ccccc4F)CC3)CC2)cc1OC	7.08µM	?	–	8.91µM	?	–
COc1cccc(C2C(C(=O)c3cc4cccc(OC)c4o3)=C(O)C(=O)N2c2cc(C)on2)c1OC (stereo not given)	?	–	–	–[12.7 µM]	–	–
Cc1ccc(S(=O)(=O)N(Cc2ccccc2)c2ccccc2C(=O)NCc2ccco2)cc1	?	–	–	50µM	?	–
CCOC(=O)c1cccc(NC(=O)c2cc3ccccc3o2)c1	–	–	–	–	–	–
O=C(/C=C/c1cccnc1)/C=C/c1cccnc1	–	–	14.1µM	28.2µM	–	–
CCOC(=O)c1sc(N)c(C(=O)OCC)c1C	–	–	–	–	–	–
O=C(Nc1nccs1)c1ccccn1	79µM	–	79µM	?	·	?
Cn1cccc1/C=N/N1CCN(Cc2ccccc2Cl)CC1	50µM	?	56µM	28µM	35µM	?
Cc1ccccc1SCC(=O)OCC(=O)N(C)c1c(N)n(Cc2ccccc2)c(=O)[nH]c1=O	–	–	·	10µM	–	–
CC(C)NC(=O)Nc1cccs1	–	–	79.4µM	14.1µM	–	–
CCOC(=O)Cc1csc(-n2sc3ccccc3c2=O)n1	18µM	?	6.3µM	1.1µM	5µM	·
COc1cc(C(=O)NNC(=O)/C=C/c2ccco2)cc(OC)c1OC	–	–	·	·	·	–
Cc1cccc(-n2c(O)c(C=Nc3cccc(O)c3)c3ccccc3c2=O)n1	–[11.4 µM]	–	–	–	–	–
O=C(CS(=O)c1ccccc1[N+](=O)[O-])Oc1ccc(Br)cc1 (stereo not given)	–	–	–	·	?	–
Cc1cc(/C=N/Nc2ccc([N+](=O)[O-])cn2)c(C)n1-c1ccccc1	–	–	–	?	?	·
O=C(Nc1cccc(N2CCCC2)c1)c1cccs1	?	?	–	3.16µM	?	–
COc1ccccc1N1CCN(C(=O)c2sc3nc(C)nc(N4CCN(c5ccccn5)CC4)c3c2C)CC1	?	–	–	25µM	?	·
COc1cccc(C(=O)NCC(=O)N2CCN(c3ccc(C(F)(F)F)cn3)CC2)c1	–	–	·	–	–	–
Cc1cccc(CNC(=O)c2ccc(Cn3c(SCc4ccccc4)nc4cccnc43)cc2)c1	–	–	·	–	–	·
COCCn1cc(-c2csc(N)n2)c2ccccc21	?	–	–	·	?	–
O=C(NCCCNCCCNC(=O)c1ccccn1)c1ccccn1	–	–	–	–[2.33 µM]	–	·
COc1ccccc1Cn1cc(C(=O)c2ccc(C)cc2)c(=O)c2cc3c(cc21)OCCO3	–	–	·	–	–	·
CC1=C(c2ccc(F)cc2)S(=O)(=O)N=C1N1CCC(C(=O)NCCc2ccco2)CC1	–	–	·	–	–	·
CN(C)c1ncc2nc(-c3ccccc3)c(=O)n(-c3ccccc3)c2n1	·	·	–	–[0.501 µM]	·	·
Cc1csc(NC(=O)CSc2ncc(-c3ccccc3)[nH]2)n1	–	–	–	3.2µM	50µM	–
Oc1ccc2ccccc2c1CN1CCCCC1	–	–	·	·	·	·
C(=Cc1cccnc1)c1ccncc1	–	–	·	·	·	·
COc1cc(C2NC(=O)C(C#N)=C(S)N2c2ccccc2)ccc1OC(C)C (stereo not given)	–	–	40µM	?	–	–
COc1cccc(/C=C2\CC(C)Cc3c2nc2ccccc2c3C(=O)O)c1OC (stereo not given)	–	–	32µM	50µM	–	·
